Experimental findings from PubChem BioAssay are described below.

Experiment [1] in a line: rapamycin-like changes in RPL19A-GFP expression – cell-based, S. cerevisiae, multiplex flow cytometry, primary screen (AID 1862; in the data active = percent of DMSO control GFP below about 86%;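 note: lower values mimic rapamycin by blocking the RPL19A rise seen in DMSO cells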). The following applies: S. cerevisiae RPL19A-GFP strain, flow cytometry fluorescence, 3 h; at 10 µM; stronger effect = lower value. In general terms: In flow cytometry, cells or beads pass a laser one at a time.
A short description of experiment [2]: TOR pathway GLN3 branch reporter MEP2-GFP changes – S. cerevisiae, multiplex flow cytometry, primary screen (AID 1867;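 active = GFP response, as percent of the DMSO control, above the screen-wide mean plus 3 SD, about 139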;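 note: median GFP channel fluorescence of barcode-gated MEP2-GFP cells measured by flow cytometry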). To be noted: S. cerevisiae MEP2-GFP strain, 3 h, at 10 µM, stronger effect = higher value, 100% means same as DMSO wells.
Experiment [3] can be described thus: TOR pathway RTG branch CIT2 reporter changes – S. cerevisiae, GFP fusion, multiplex flow cytometry, primary screen (AID 1870;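 active = percent response above a set limit, the screen-wide mean plus 3 SD, cut at about 130% in these data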;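 note: barcoded CIT2-GFP strain pooled with four other GFP strains with rapamycin as positive control; median GFP fluorescence per well over plate mean of DMSO wells so 100% = DMSO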). To be noted: S. cerevisiae CIT2-GFP expression, 3 h, at 10 µM, stronger effect = higher value.
Experiment [4] in a line: TOR pathway LAP4-GFP level changes – S. cerevisiae, multiplex flow cytometry, primary screen (AID 1873;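 active = GFP signal, as percent of the solvent control, above the screen mean plus 3 SD, about 149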). To be noted: S. cerevisiae LAP4-GFP expression, 3 h, at 10 µM, stronger effect = higher value.
The nature of experiment [5]: yeast AGP1-GFP level changes, GLN3 branch – cell-based, multiplex flow cytometry, S. cerevisiae, primary screen (AID 1887;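 active = GFP signal above the screen-wide mean plus 3 SD, that is over about 124.5% of the solvent control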;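 note: AGP1-GFP fusion strain of S. cerevisiae within a five-strain barcoded multiplex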). To be noted: 3 h, at 10 µM, stronger effect = higher value.
The nature of experiment [6]: hit retest on RPL19A-GFP reporter strain – cell-based, S. cerevisiae, flow cytometry, cherry picks, mother/daughter gates, confirmation (AID 2270;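 active = GFP response below 50% of the DMSO control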). The following applies: 3 h, at 10 µM, stronger effect = lower value, 100 = same GFP as DMSO wells.
Experiment [7] can be described thus: yeast TOR pathway reporter LAP4-GFP change – cell-based, cherry picks, flow cytometry, mother/daughter gates, confirmation (AID 2271;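 active = GFP response above 150% of the DMSO control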;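 note: ratio of sample to DMSO plate mean so 100% equals DMSO level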). To be noted: S. cerevisiae LAP4-GFP strain, 3 h, at 10 µM, stronger effect = higher value, 100 means same as DMSO control.
Experiment [8] in a line: TOR pathway reporter MEP2-GFP, retest of hits – S. cerevisiae, flow cytometry GFP, cherry picks, confirmation (AID 2272;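 active = GFP response above 150% of the DMSO control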;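 note: ratio of well signal to plate DMSO mean so 100% equals DMSO level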). To be noted: S. cerevisiae MEP2-GFP strain, 3 h, at 10 µM, stronger effect = higher value.
A short description of experiment [9]: TOR pathway CIT2 reporter hit retest – S. cerevisiae, GFP fusion, cherry picks, mother/daughter gates, confirmation (AID 2274;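 active = GFP response above 150% of the DMSO level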). To be noted: S. cerevisiae CIT2-GFP strain, flow cytometry, 3 h, at 10 µM, stronger effect = higher value.
Experiment [10] can be described thus: reduced mouse 2C T cell binding to pMHC/ICAM-1 vesicles – MLPCN validation set, flow cytometry, LFA-1/ICAM-1 modulator project, pilot screen (AID 2523;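 active = response below a set limit, under 55% cells CD8-positive and vesicle-bound, and CD8 cells' 90th-percentile brightness under 279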;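 for vesicle binding response: mean PE anti-B7-1 fluorescence of CD8+ cells relative to row control; 100% = QL9-loaded vesicles with DMSO vehicle in the same plate row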). The following applies: 2C mouse CD8+ T cells, at 7 µM, stronger effect = lower value; double positive events: measured here: CD8+/vesicle+ event percentage.
Experiment [11] in a line: interference with biotin-avidin bead interaction – biochemical, flow cytometry, bead-based, counter-screen for RGS protein interaction modulators (AID 1783;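 active = inhibition above 50%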;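 note: median green fluorescence of gated singlet beads compared with DMSO control wells; 0% = DMSO wells and 100% = complete loss of bead fluorescence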). To be noted: streptavidin beads, fluorescein-biotin binding; at 10 µM, stronger effect = higher value.
Experiment [12] has as its target Guanine nucleotide-binding protein G(o) subunit alpha (Homo sapiens) (UniProt P09471). Briefly: retest of RGS8-Galphao interaction hits – biochemical, multiplexed bead flow cytometry, single concentration, confirmation (AID 1836; in the data active = binding response below about 72% or above about 130%; inactive = in between;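 note: Galphao activated as GDP AlF4 complex before binding bead RGS8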). The following applies: bead-based flow cytometry RGS8-Galphao binding, fluorescence; at 10 µM; actives lie on both sides.
Experiment [13] has the same target. Briefly: retest of RGS7-Galphao interaction hits – biochemical, multiplexed bead flow cytometry, single concentration, confirmation (AID 1837; in the data active = response below about 75% or above about 130%; inactive = in between;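 note: fluorescent Galphao activated with GDP and aluminum fluoride binding bead-coupled RGS7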). The following applies: bead-based flow cytometry RGS7-Galphao binding; at 10 µM; actives lie on both sides.
Experiment [14] has as its target Regulator of G-protein signaling 16 (Homo sapiens) + Guanine nucleotide-binding protein G(o) subunit alpha (Homo sapiens) (UniProt O15492+P09471). Briefly: RGS16 and Galphao interaction regulators – biochemical, single concentration, multiplexed bead flow cytometry, confirmation (AID 1838; in the data active = response below about 74% or above about 130%; inactive = in between;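 note: Galphao activated as the GDP aluminium fluoride complex binding bead-coupled RGS16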). To be noted: bead-based flow cytometry, at 10 µM, actives lie on both sides.

Experiment [15] concerns the target Guanine nucleotide-binding protein G(o) subunit alpha (Homo sapiens) (UniProt P09471). Briefly: RGS4 and Galphao interaction regulators – biochemical, single concentration, multiplexed bead flow cytometry, confirmation (AID 1840; in the data active = binding response below about 74% or above about 130%; inactive = in between). To be noted: at 10 µM, actives lie on both sides.
In experiment [16] the target is Guanine nucleotide-binding protein G(o) subunit alpha (Homo sapiens) + Regulator of G-protein signaling 19 (Homo sapiens) (UniProt P09471+P49795). The experiment in a line: RGS19 interaction with Gαo, hit retest – biochemical, single point, multiplexed bead flow cytometry, confirmation (AID 1841).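 Note: 100% = no compound control and 0% = blank background.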 To be noted: bead-based flow cytometry RGS19-Galphao binding; at 10 µM; actives lie on both sides.

Experiment [17] addresses Regulator of G-protein signaling 16 (Homo sapiens) (UniProt O15492). Briefly: small molecules altering RGS protein interactions with GNAO1 – biochemical, multiplexed beads, flow cytometry, RGS4/7/8/16/19, primary screen (AID 1504).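 Note: fluorescently labeled Galpha-o bound to GDP with aluminium fluoride binding biotinylated RGS beads.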 To be noted: multiplexed bead flow cytometry, measured here: RGS16 interaction, at 10 µM.
For experiment [18], the target named is Regulator of G-protein signaling 19 (Homo sapiens) (UniProt P49795). Described as above. To be noted: multiplexed bead flow cytometry, measured here: RGS19 interaction, at 10 µM.
Experiment [19] addresses Regulator of G-protein signaling 7 (Homo sapiens) (UniProt P49802). The experiment is described as above. To be noted: multiplexed bead flow cytometry, measured here: RGS7 interaction, at 10 µM.
For experiment [20], the target named is Regulator of G-protein signaling 8 (Homo sapiens) (UniProt P57771). Described as above. To be noted: multiplexed bead flow cytometry, measured here: RGS8 interaction, at 10 µM.
[21] abbreviates: measured here: daughter cell gate.
Where [22] appears, read: measured here: mother cell gate.
[23] abbreviates: measured here: daughter cell gate response.
Where [24] appears, read: measured here: mother cell gate response.

Inconclusive results are not listed. The list shows a part of the results. Activity calls are given as the source filed them. Cut-off read from the data, not from the text of the source, unless noted: active = response below about 50% or above about 160%; inactive = in between.

Regulator of G-protein signaling 16 (Homo sapiens) + Guanine nucleotide-binding protein G(o) subunit alpha (Homo sapiens), sequence (O15492 whole entry, looked up): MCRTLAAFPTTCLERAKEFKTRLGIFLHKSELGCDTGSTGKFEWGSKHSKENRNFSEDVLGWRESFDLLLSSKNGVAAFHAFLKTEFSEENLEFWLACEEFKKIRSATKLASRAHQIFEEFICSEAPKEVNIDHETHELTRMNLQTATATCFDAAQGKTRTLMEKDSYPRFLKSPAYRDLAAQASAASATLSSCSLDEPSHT
Regulator of G-protein signaling 16 (Homo sapiens) + Guanine nucleotide-binding protein G(o) subunit alpha (Homo sapiens), sequence (P09471 whole entry, looked up): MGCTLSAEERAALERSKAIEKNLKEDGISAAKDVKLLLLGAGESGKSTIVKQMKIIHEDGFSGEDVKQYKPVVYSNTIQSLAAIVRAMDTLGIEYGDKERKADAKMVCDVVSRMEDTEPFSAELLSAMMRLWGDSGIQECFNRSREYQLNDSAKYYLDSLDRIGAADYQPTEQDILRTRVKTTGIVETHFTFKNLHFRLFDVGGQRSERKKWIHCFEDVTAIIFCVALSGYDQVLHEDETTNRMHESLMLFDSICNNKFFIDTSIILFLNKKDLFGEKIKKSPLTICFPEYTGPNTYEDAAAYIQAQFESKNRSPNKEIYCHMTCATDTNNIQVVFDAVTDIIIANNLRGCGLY
Guanine nucleotide-binding protein G(o) subunit alpha (Homo sapiens) + Regulator of G-protein signaling 19 (Homo sapiens), sequence (P09471 whole entry, looked up): as above
Guanine nucleotide-binding protein G(o) subunit alpha (Homo sapiens) + Regulator of G-protein signaling 19 (Homo sapiens), sequence (P49795 whole entry, looked up): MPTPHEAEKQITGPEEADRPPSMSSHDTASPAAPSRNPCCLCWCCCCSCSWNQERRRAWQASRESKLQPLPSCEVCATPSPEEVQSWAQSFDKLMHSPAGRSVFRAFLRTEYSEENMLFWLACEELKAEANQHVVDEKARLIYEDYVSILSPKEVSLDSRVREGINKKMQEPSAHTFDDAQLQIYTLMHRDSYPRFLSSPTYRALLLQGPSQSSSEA
Guanine nucleotide-binding protein G(o) subunit alpha (Homo sapiens), sequence (P09471 whole entry, looked up): as the sequence (P09471 whole entry, looked up) above

With `O=C(O)Cc1ccc(-c2ccccc2)cc1`, in [1], the percent of DMSO control GFP is 89.4% (inactive). Moreover, the GFP response vs DMSO in experiment [2] is 96.3% (inactive); in [4], 196% (active); in [6] it was 96.5% (inactive); in [6] (setting [21]), 93.3%; in experiment [6] (setting [22]), 95.9%; in [8] it was 102% (inactive). In experiment [3], the percent response of DMSO control was 65.4% (inactive). The GFP response, % of DMSO in experiment [5] is 76.9% (inactive); in experiment [9], 102% (inactive); in experiment [9] (setting [21]) it was 91.5%; in [9] (setting [22]) it was 103%. Also, the GFP response relative to DMSO was 115% (inactive) in experiment [7], 116% in experiment [7] (setting [23]) and 114% in experiment [7] (setting [24]). The double positive events in experiment [10] is 65.8%. Further, the vesicle binding response in experiment [10] was 5570% (inactive).
On to `N#C/C(C(N)=O)=c1/ccc2c(c1)N1C3=C(CCCC3)CC3CCCCC31N=2` (configuration not stated), for which the percent of DMSO control GFP in experiment [1] is 104% (inactive). The GFP response vs DMSO in [2] was 113% (inactive); in [4], 170% (active); in [6] it was 92.7% (inactive); in experiment [6] (setting [21]), 88.8%; in experiment [6] (setting [22]), 93.3%; in experiment [8] it was 101% (inactive). For the same compound, the percent response of DMSO control in experiment [3] is 94.5% (inactive). For the same compound, the GFP response, % of DMSO was 105% (inactive) in experiment [5], 88.9% (inactive) in experiment [9], 85.2% in [9] (setting [21]) and 89.3% in [9] (setting [22]). Further, the figures for the GFP response relative to DMSO in [7], in experiment [7] (setting [23]) and in [7] (setting [24]) were 118% (inactive), 115% and 123%, respectively. Further, in [10], the double positive events worked out at 59.5%. Also, the vesicle binding response in experiment [10] is 108% (inactive).
Broadly, the inhibition is the change of the read-out against control, counted positive when it falls. `O=C(Nc1ccccc1)OCc1cc(-c2ccc(Cl)cc2)on1`: the inhibition in [11] was 2.5% (inactive). For the same compound, the results for the binding response (% of control) in experiment [12] and in [15] were 107% (inactive) and 93.7% (inactive), respectively. Besides, the response (percent of control binding) in [13] is 88.4% (inactive); in experiment [16] it was 55.4% (inactive). In experiment [14], the response (% of control binding) was 107% (inactive).
For the compound `NS(=O)(=O)c1cc2c(cc1C(F)(F)F)NC(Cc1ccccc1)NS2(=O)=O` (configuration not stated), the percent of DMSO control GFP in experiment [1] is 89.8% (inactive). The GFP response vs DMSO is 140% (active) in [2]; 82.5% (inactive) in experiment [4]; 95% (inactive) in [6]; 96% in experiment [6] (setting [21]); 97.1% in experiment [6] (setting [22]); 97.5% (inactive) in [8]. The percent response of DMSO control in experiment [3] was 106% (inactive). The GFP response, % of DMSO in experiment [5] was 90.8% (inactive); in experiment [9], 102% (inactive); in [9] (setting [21]) it was 104%; in [9] (setting [22]) it was 104%. Moreover, the GFP response relative to DMSO was 97.7% (inactive) in experiment [7], 96.5% in experiment [7] (setting [23]) and 97.5% in [7] (setting [24]). Further, the double positive events in [10] stood at 64.3%. For the same compound, the vesicle binding response in experiment [10] is 176% (inactive).
`O=C(CSc1ccc2nnc(-c3ccccc3)n2n1)N1CCCc2ccccc21`: the RGS16–Galpha-o binding response in experiment [17] was found to be 413%. The RGS19–Galpha-o binding response in [18] is -1120%. For the same compound, in experiment [19], the RGS7–Galpha-o binding response came out at 207%. The same compound returned an RGS8–Galpha-o binding response in [20] of 112%. In addition, in experiment [11], the inhibition was 2% (inactive). Moreover, the binding response (% of control) in [12] is 104% (inactive); in [15], 103% (inactive). In addition, the response (percent of control binding) was 101% (inactive) in experiment [13] and 108% (inactive) in experiment [16]. The response (% of control binding) in experiment [14] is 101% (inactive).
For `COc1ccc(C(=O)COC(=O)c2ccc3ccccc3n2)cc1`, the RGS16–Galpha-o binding response in [17] was -0.98%. Moreover, the RGS19–Galpha-o binding response in experiment [18] was 167%. The compound also gave an RGS7–Galpha-o binding response in experiment [19] of 39%. The compound also had an RGS8–Galpha-o binding response in experiment [20] of 28.9%. In addition, the inhibition in experiment [11] was -1% (inactive). The binding response (% of control) in experiment [12] was 95.5% (inactive); in [15], 92.6% (inactive). Further, the response (percent of control binding) in experiment [13] is 86.7% (inactive); in experiment [16] it was 93.7% (inactive). In experiment [14], the response (% of control binding) is 95.4% (inactive).
In the case of `CCCCOC(=O)Cn1c(=N)n(CCN(CC)CC)c2ccccc21`, in [17], the RGS16–Galpha-o binding response turned out to be 0%. For the same compound, the RGS19–Galpha-o binding response in experiment [18] was -255%. For the same compound, the RGS7–Galpha-o binding response in experiment [19] amounted to 165%. The RGS8–Galpha-o binding response in experiment [20] was determined as 127%. Also, in experiment [11], the inhibition was -1.7% (inactive). Also, the binding response (% of control) is 101% (inactive) in [12] and 97.5% (inactive) in experiment [15]. Moreover, the results for the response (percent of control binding) in experiment [13] and in [16] were 95.7% (inactive) and 101% (inactive), respectively. For the same compound, the response (% of control binding) in [14] was 101% (inactive).
